The source made the active and inactive calls.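 The calls were made as follows, unless noted: active = NADPH fluorescence slope more negative than the mean of all samples by about 3 SD, 99.7% confidence; inactive = the rest.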
Legend:
[1] = inhibitors of TNFa-induced NFkB p65 translocation, primary screen, imaging, HUVEC, MLSMR starter and 10KST1 sets (AID 438;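 active = inhibition above 20% together with a positive visual image hit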;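 also: compound added about 3h40 before a 20 min TNFalpha stimulation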;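 as to inhibition: signal is the nuclear over cytoplasmic p65 intensity ratio per well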); conditions: HUVEC TNFa-induced p65 nuclear translocation; cell count: measured here: nuclei count (cytotoxicity indicator), at 2.08 µM; inhibition: at 2 µM, stronger effect = higher value, 0% TNFa-plus-vehicle, 100% no-TNFa wells
[2] = inhibitors of mutant huntingtin aggregation, primary screen, imaging, exon1htt(103Q)mCFP cells, high-content imaging (AID 483;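 active = visual image review flags a hit and inhibition of aggregation exceeds 20%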;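 also: compound exposure lasted 3 days before fixation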;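 as to nuclei count: percent of the per-plate median nuclei count of sample wells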); conditions: exon1htt(103Q)mCFP cell line, aggregate imaging, at 2 µM; inhibition of aggregation: stronger effect = higher value; nuclei count: measured here: cell count, toxicity
[3] = inhibitors of E-selectin induction by TNFa, primary screen, imaging, HUVEC, immunofluorescence, MLSMR starter and 10KST1 sets (AID 487;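 active = visually confirmed hit in the image check and inhibition above 20%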;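 as to inhibition: signal is fraction of cell area covered by stained E-selectin grains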;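 as to nuclei count: 100% = median nuclei count of all wells on the same plate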); conditions: HUVEC TNFalpha-induced E-selectin immunofluorescence imaging, at 2 µM; inhibition: stronger effect = higher value; nuclei count: measured here: cell number, toxicity
[4] = target: Voltage-gated potassium channel subunit beta-2 (Rattus norvegicus) (UniProt P62483); assay: KvBeta enzyme negative modulators, primary screen, biochemical, NADPH fluorescence (AID 622;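 active = fluorescence slope higher than the sample average by over 3 SD, cut at about -0.22 in these data, passing the limit was not always enough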;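 also: slope of raw intensity against log time taken from 70 to 1610 s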); conditions: recombinant KvBeta, 4-cyanobenzaldehyde reduction, at 10 µM, stronger effect = higher value
[5] = target: Voltage-gated potassium channel subunit beta-2 (Rattus norvegicus) (UniProt P62483); assay: KvBeta positive modulators, primary screen, biochemical, NADPH fluorescence (AID 623); conditions: Recombinant KvBeta, NADPH fluorescence decrease slope, 10 min; at 10 µM; stronger effect = lower value;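 also: fluorescence intensity change per second fitted from 20 to 320 s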
[6] = target: Alpha-2C adrenergic receptor (Homo sapiens) (UniProt P18825); assay: modulators of alpha2C/GIRK thallium flux, primary screen, cell-based, HEK293 alpha2C/GIRK1/2 (AID 624;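 active = fluorescence slope after compound addition differing from the mean of all screened samples at 99.7% confidence, in either direction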;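 also: slope of fluorescence ratio to pre-addition baseline per second over 15 to 24 s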); conditions: thallium flux BTC fluorescence, at 10 µM, actives lie on both sides
[7] = inhibitors of Sendai virus-induced IRF3 signaling, primary screen, TLR/RLR signaling modifier project, cell-based, Sendai virus stimulus, luciferase, 10K MLSCN set (AID 602276;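 active = inhibition at or above 50% at 10 µM; inactive = inhibition below 50%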;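 also: firefly luciferase from ISG56 promoter only with Renilla not read in this screen; 0% = Sendai virus plus DMSO and 100% = medium plus DMSO without virus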); conditions: HEK293 RL24 IRF3 luciferase reporter, at 10 µM, stronger effect = higher value
[8] = inhibitors of poly I:C-induced TLR3 signaling, primary screen, cell-based, poly I:C stimulus, luciferase, 10K MLSCN set (AID 602277;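 active = inhibition of the reporter signal at or above 50%; inactive = inhibition below 50%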); conditions: HEK293-TLR3 RL24 IRF3 luciferase reporter, at 10 µM, stronger effect = higher value

Voltage-gated potassium channel subunit beta-2 (Rattus norvegicus), sequence (P62483 whole entry, looked up): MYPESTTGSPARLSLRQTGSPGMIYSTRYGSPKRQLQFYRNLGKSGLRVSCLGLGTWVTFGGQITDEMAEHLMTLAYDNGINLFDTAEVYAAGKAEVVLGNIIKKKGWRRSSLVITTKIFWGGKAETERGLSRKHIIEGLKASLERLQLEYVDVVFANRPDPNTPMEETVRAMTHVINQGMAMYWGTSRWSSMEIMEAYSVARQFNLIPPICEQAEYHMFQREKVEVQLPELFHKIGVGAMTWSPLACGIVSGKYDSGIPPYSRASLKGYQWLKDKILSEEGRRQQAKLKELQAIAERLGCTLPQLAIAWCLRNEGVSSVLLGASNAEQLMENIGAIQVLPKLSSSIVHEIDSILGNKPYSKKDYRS
Alpha-2C adrenergic receptor (Homo sapiens), sequence (P18825 whole entry, looked up): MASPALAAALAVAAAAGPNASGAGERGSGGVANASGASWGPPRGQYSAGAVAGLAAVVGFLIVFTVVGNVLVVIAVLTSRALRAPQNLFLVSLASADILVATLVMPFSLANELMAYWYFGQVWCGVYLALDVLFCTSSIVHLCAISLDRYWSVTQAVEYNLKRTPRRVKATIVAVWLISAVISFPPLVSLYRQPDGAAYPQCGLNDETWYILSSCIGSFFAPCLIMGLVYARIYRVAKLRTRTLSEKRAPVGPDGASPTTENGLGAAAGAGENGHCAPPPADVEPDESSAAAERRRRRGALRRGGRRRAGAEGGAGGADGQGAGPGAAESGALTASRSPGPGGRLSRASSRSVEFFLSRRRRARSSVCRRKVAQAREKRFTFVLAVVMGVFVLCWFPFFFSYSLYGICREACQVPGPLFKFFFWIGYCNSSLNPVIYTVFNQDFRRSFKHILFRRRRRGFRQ

SMILES | cell count [1] | inhibition [1] | inhibition of aggregation [2] | nuclei count [2] [%] | inhibition [3] | nuclei count [3] [%] | fluorescence slope [4] | NADPH fluorescence slope [5] | slope [6] | inhibition [7] | inhibition [8]
O=C(c1ccco1)N1CCN(c2ccc(Cl)cc2)CC1 | 173 | -5.1% (inactive) | -6.3% (inactive) | 82.3 | 12.5% (inactive) | 93 | -0.467 (inactive) | 7.7e-05 (inactive) | 0.00616 (inactive) | -73.4% (inactive) | -172% (inactive)
CC(=O)c1cccc(S(=O)(=O)N2CCC(n3nnc4cc(F)ccc43)CC2)c1 | 598 | 2.7% (inactive) | 3.8% (inactive) | 90.5 | -14.7% (inactive) | 93.6 | -0.4 (inactive) | 2.2e-05 (inactive) | 0.00694 (inactive) | -0.237% (inactive) | 31.4% (inactive)
CC1(C)CC(=O)C2=C(C1)OC(=O)C2(NC(=O)c1cccs1)C(F)(F)F (centres undefined) | 607 | -8.2% (inactive) | 5.3% (inactive) | 104 | -9.5% (inactive) | 85.7 | -0.598 (inactive) | -4.5e-05 (inactive) | 0.00633 (inactive) | 1.37% (inactive) | 15.7% (inactive)
COc1ccc(C2CC(c3ccc(Cl)cc3Cl)Nc3nc(N)nn32)cc1 (centres undefined) | 578 | 2.3% (inactive) | -1.8% (inactive) | 105 | -10.3% (inactive) | 102 | -0.593 (inactive) | 1.1e-05 (inactive) | 0.00847 (inactive) | 13.9% (inactive) | 36.6% (inactive)
CCc1ccc(C2CC(c3ccccc3)n3ncnc3N2)cc1 (centres undefined) | 626 | 1.1% (inactive) | 25.1% (inactive) | 72 | -22.9% (inactive) | 70.6 | -0.586 (inactive) | -3.4e-05 (inactive) | 0.00702 (inactive) | 13.8% (inactive) | 28.3% (inactive)
COc1cccc(-c2csc3nnc(SCC(=O)c4ccc(NC(C)=O)cc4)n23)c1 | 452 | 0% (inactive) | 21.2% (inactive) | 106 | -116% (inactive) | 176 | -0.47 (inactive) | 0.000104 (inactive) | 0.00779 (inactive) | 8.19% (inactive) | 17.5% (inactive)
C=CCOc1nc(N(C)C)nc(N(C)C)n1 | 569 | 3.6% (inactive) | -3.6% (inactive) | 103 | -138% (inactive) | 96 | -0.595 (inactive) | -3.9e-05 (inactive) | 0.00356 (inactive) | 10.6% (inactive) | 10.6% (inactive)
CN(C)CCN1C(=O)C(O)=C(C(=O)c2cc3ccccc3o2)C1c1ccc(N(C)C)cc1 (centres undefined) | 577 | 5.8% (inactive) | 11.6% (inactive) | 95.2 | 23.3% (inactive) | 109 | -0.549 (inactive) | -2.9e-05 (inactive) | 0.00711 (inactive) | 7.8% (inactive) | 27.2% (inactive)
Cc1ccc(-c2cc(C(=O)O)n[nH]2)o1 | 358 | 1% (inactive) | 3.3% (inactive) | 101 | -1.4% (inactive) | 97.7 | -0.612 (inactive) | 4.6e-05 (inactive) | 0.00603 (inactive) | 9.01% (inactive) | 14.9% (inactive)
CC(C)C(c1nnnn1C1CCCC1)N1CCCc2ccccc21 (centres undefined) | 706 | -6.9% (inactive) | 5.4% (inactive) | 95.4 | -47.1% (inactive) | 107 | -0.423 (inactive) | -7.3e-05 (inactive) | 0.00444 (inactive) | -17.8% (inactive) | -6.74% (inactive)
CC(C)CCNC(=O)Cn1c(NCCC(C)C)nc2c1c(=O)n(C)c(=O)n2C | 544 | -8.3% (inactive) | 28.1% (inactive) | 80.1 | -11.6% (inactive) | 102 | -0.623 (inactive) | 8.9e-06 (inactive) | 0.0069 (inactive) | 3.06% (inactive) | 33.2% (inactive)
O=C1CC(C2CCCO2)C(=O)N1Cc1ccccc1 (centres undefined) | 418 | -5.4% (inactive) | 19% (inactive) | 101 | -1.7% (inactive) | 125 | -0.489 (inactive) | -3.7e-05 (inactive) | 0.00667 (inactive) | -6.03% (inactive) | 10.9% (inactive)
COc1ccc(-n2c(=O)[nH]cc(C(=O)Nc3ccc(NC(C)=O)cc3)c2=O)cc1 | 233 | 7% (inactive) | 22.1% (inactive) | 49.8 | 30.3% (inactive) | 85.4 | -0.629 (inactive) | 9.9e-06 (inactive) | 0.0073 (inactive) | 9.68% (inactive) | 24.1% (inactive)
CCc1nnc(NC(=O)c2ccc(S(=O)(=O)N(CC(C)C)CC(C)C)cc2)o1 | 415 | -1.4% (inactive) | 2.2% (inactive) | 94.8 | 12.8% (inactive) | 81.5 | -0.507 (inactive) | -1.1e-05 (inactive) | 0.00793 (inactive) | 8.12% (inactive) | 15.2% (inactive)
